Experiment [1] in a line: qHTS assay to identify small molecule antagonists of the sonic hedgehog signaling (Shh) pathway (AID 1259369). Note: nearly all actives have a fitted effect of over 45% in size. Note: potency is the fitted concentration of half-maximal effect. To be noted: NIH/3T3 Gli1-Luc reporter, Shh antagonist, luminescence 24 h; series mostly up to 92.4 µM. The gist of the method:
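Gli1 transcriptional reporter (firefly Luc) in NIH/3T3 background, conditioned-medium activated. 24hr exposure, luminescence endpoint.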

The target of experiment [2] is Estrogen receptor beta (Homo sapiens) (UniProt Q92731). Nature of the experiment: qHTS assay to identify small molecule antagonists of the estrogen receptor beta (ER-beta) signaling pathway (AID 1259378; active = well fitted inhibition curve with a large enough effect in the signal ratio in the repeat runs, not every such curve was filed as active; the % refers to the signal ratio; note: potency is the fitted concentration of half-maximal effect). To be noted: ER-beta-UAS-bla HEK293T, beta-lactamase FRET ratio, 16 h; series mostly up to 92.4 µM. The gist of the method:
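ER-beta-UAS-bla HEK293T cells in 2% charcoal-stripped FBS medium treated with compound plus 1nM final 17-beta-estradiol for 16 hr at 37C. Beta-lactamase reporter read by FRET substrate fluorescence after 2 hours at room temperature.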

Experiment [3] is described as follows: qHTS assay to identify small molecule agonists of the androgen receptor (AR) signaling pathway in the presence of an antagonist - cell viability counter screen (AID 1259379; active = well fitted curve in the direction sought with a large enough effect in the repeat runs; an effect the other way counts as inactive or inconclusive; note: nearly all actives have a fitted effect of over 25% in size; note: potency is the fitted concentration of half-maximal effect). To be noted: MDA-kb2 viability, CellTiter-Fluor, 16 h; series mostly up to 92.4 µM. The method in brief:
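Counter screen for cell viability run in parallel with the AR agonist-mode luciferase assay. MDA-kb2 cells were co-treated with nilutamide (3.0uM final) and compounds, then incubated 16 hr at 37C, and CellTiter-Fluor fluorescence was measured.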

Experiment [4] in a line: qHTS assay to identify small molecule agonists of the estrogen receptor beta (ER-beta) signaling pathway - cell viability counter screen (AID 1259380; active = well fitted curve in the direction sought with a large enough effect in the repeat runs; an effect the other way counts as inactive or inconclusive; note: nearly all actives have a fitted effect of over 30% in size; note: potency is the fitted concentration of half-maximal effect). To be noted: ER-beta-bla HEK293T viability, CellTiter-Glo luminescence, 16 h; series mostly up to 92.4 µM. The gist of the method:
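In this qHTS counter screen, HEK293T cells carrying an ER-beta/UAS beta-lactamase reporter, grown in 2% charcoal-stripped FBS, received compound for 16 hr; ATP-based CellTiter-Glo luminescence was then read after 30 min at room temperature.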

Experiment [5] has as its target Androgen receptor (Homo sapiens) (UniProt P10275). The experiment is described as follows: qHTS assay to identify small molecule agonists of the androgen receptor (AR) signaling pathway in the presence of an antagonist (AID 1259381). Note: nearly all actives have a fitted effect of over 15% in size. To be noted: MDA-kb2 MMTV-luciferase, AR agonist + nilutamide, 16 h; series mostly up to 92.4 µM. The gist of the method: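 AR antagonist background: nilutamide 3.0uM final. Cell line: MDA-kb2, MMTV-driven luciferase, responsive to both AR and GR. Exposure 16hr, 37C, no CO2; ONE-Glo luminescence.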

The nature of experiment [6]: qHTS assay to identify small molecule antagonists of the estrogen receptor beta (ER-beta) signaling pathway - cell viability counter screen (AID 1259382; active = well fitted curve in the direction sought with a large enough effect in the repeat runs; an effect the other way counts as inactive or inconclusive; note: nearly all actives have a fitted effect of over 55% in size; note: potency is the fitted concentration of half-maximal effect). Conditions: ER-beta-UAS-bla HEK293T viability, CellTiter-Glo luminescence, 16 h; series mostly up to 92.4 µM. The method in brief:
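HEK293T ER-beta-UAS-bla, 2% charcoal-stripped FBS; compounds + 1nM E2 16 hr 37C; CellTiter-Glo luminescence, 30 min RT.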

Experiment [7] addresses Estrogen receptor (Homo sapiens) (UniProt P03372). The experiment is described as follows: qHTS assay to identify small molecule agonists of the estrogen receptor alpha (ER-alpha) signaling pathway in the presence of an antagonist (AID 1259383). Note: top concentration of the series differs between compounds; nearly all actives have a fitted effect of over 15% in size. To be noted: VM7Luc4E2 cells, ERE-luciferase, +ICI-182,780, 22 h; series mostly up to 92.4 µM. The method in brief: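 ER-alpha agonism measured under antagonist challenge: 10.0nM ICI-182,780 (final) plus compound, 15 concentrations, 22hr, VM7Luc4E2 ERE-luciferase cells. Read by luminescence.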

A short description of experiment [8]: qHTS assay to identify small molecule agonists or antagonists of the thyroid stimulating hormone receptor (TSHR) signaling pathway - wild type cell line counter screen (AID 1259384). Conditions: HEK293 wild type, cAMP HTRF counter-screen; series mostly up to 92.4 µM. The gist of the method:
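Wild-type Hek293 cells, 800/well, 18 h at 37C, then compound with Ro20-1724 for 30 min RT. cAMP by HTRF (cAMP-d2/anti-cAMP cryptate), 1 h RT, fluorescence read. 15 concentrations, triplicates.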

Experiment [9] concerns the target Thyrotropin receptor (Homo sapiens) (UniProt P16473). Nature of the experiment: qHTS assay to identify small molecule antagonists of the thyroid stimulating hormone receptor (TSHR) signaling pathway (AID 1259385). Note: nearly all actives have a fitted effect of over 20% in size. To be noted: TSHR-HEK293 cAMP HTRF, TSH-stimulated antagonist mode; series mostly up to 92.4 µM. The gist of the method:
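TSHR-HEK293 cells (800/well) plated 18 h, then compounds with Ro20-1724 and TSH at 1.5 ng/mL final, 30 min at room temperature. cAMP quantified by HTRF (cAMP-d2/anti-cAMP-cryptate, 1 h); 15 concentrations in triplicate.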

The target of experiment [10] is Estrogen receptor beta (Homo sapiens) (UniProt Q92731). Nature of the experiment: qHTS assay to identify small molecule agonists of the estrogen receptor beta (ER-beta) signaling pathway (AID 1259377; active = well fitted activation curve with a large enough effect in the signal ratio in the repeat runs, not every such curve was filed as active; the % refers to the signal ratio). To be noted: ER-beta-UAS-bla HEK293T, beta-lactamase FRET ratio, 16 h; series mostly up to 92.4 µM. The method in brief:
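Agonist mode cell assay in GripTite HEK293T cells expressing an ER-beta fusion that drives beta-lactamase from an Upstream Activator Sequence; 16 hr compound exposure at 37C, then 2 h LiveBLAzer B/G FRET substrate at room temperature, fluorescence read-out.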

Values joined by “and” are separate entries in the source; they are usually repeats but may differ in a detail not shown here. Equal entries are not always repeated. Results filed as inconclusive are left out. Some compounds were tested as several samples or in several runs, with calls that do not always agree. Active and inactive are the calls of the source. Unless noted, calls come from the whole dose curve.

Sequence of Estrogen receptor beta (Homo sapiens) (Q92731 whole entry, looked up, the tested form may be a part): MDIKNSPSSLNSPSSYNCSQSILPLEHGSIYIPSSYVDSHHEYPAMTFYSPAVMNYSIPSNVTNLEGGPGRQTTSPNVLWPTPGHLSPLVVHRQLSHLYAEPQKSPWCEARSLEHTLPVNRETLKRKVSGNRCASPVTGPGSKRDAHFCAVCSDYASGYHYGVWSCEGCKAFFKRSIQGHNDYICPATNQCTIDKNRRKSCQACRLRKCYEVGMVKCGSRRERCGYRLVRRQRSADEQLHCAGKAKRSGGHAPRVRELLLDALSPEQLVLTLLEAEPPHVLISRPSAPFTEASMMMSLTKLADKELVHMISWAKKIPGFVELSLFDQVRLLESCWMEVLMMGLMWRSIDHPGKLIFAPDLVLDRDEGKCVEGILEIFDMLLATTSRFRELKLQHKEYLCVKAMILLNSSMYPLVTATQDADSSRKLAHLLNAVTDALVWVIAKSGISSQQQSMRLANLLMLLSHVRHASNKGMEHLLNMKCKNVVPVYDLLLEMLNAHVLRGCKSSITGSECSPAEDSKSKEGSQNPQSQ
Sequence of Androgen receptor (Homo sapiens) (P10275 whole entry, looked up): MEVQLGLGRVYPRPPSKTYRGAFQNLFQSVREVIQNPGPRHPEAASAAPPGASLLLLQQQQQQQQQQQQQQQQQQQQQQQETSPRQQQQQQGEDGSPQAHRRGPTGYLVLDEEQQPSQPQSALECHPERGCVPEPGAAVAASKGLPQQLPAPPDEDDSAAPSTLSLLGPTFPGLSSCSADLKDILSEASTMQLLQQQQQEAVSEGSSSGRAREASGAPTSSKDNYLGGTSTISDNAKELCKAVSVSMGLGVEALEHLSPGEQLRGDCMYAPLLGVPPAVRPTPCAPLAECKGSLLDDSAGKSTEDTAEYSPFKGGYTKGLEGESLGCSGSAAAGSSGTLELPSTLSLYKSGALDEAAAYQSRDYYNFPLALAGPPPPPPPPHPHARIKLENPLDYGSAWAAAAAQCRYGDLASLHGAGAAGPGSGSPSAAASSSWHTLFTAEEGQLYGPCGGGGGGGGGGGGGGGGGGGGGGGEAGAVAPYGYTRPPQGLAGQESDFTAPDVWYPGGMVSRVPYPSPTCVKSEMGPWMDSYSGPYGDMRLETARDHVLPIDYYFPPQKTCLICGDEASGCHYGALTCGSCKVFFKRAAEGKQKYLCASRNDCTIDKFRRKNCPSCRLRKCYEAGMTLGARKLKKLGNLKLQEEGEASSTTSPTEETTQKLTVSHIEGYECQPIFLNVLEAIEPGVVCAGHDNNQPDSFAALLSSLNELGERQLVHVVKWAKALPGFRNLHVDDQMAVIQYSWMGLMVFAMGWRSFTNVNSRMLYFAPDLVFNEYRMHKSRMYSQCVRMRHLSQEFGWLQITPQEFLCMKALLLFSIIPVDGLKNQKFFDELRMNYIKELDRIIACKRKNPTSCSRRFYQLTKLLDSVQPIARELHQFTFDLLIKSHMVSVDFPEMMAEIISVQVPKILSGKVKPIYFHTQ
Sequence of Estrogen receptor (Homo sapiens) (P03372 whole entry, looked up): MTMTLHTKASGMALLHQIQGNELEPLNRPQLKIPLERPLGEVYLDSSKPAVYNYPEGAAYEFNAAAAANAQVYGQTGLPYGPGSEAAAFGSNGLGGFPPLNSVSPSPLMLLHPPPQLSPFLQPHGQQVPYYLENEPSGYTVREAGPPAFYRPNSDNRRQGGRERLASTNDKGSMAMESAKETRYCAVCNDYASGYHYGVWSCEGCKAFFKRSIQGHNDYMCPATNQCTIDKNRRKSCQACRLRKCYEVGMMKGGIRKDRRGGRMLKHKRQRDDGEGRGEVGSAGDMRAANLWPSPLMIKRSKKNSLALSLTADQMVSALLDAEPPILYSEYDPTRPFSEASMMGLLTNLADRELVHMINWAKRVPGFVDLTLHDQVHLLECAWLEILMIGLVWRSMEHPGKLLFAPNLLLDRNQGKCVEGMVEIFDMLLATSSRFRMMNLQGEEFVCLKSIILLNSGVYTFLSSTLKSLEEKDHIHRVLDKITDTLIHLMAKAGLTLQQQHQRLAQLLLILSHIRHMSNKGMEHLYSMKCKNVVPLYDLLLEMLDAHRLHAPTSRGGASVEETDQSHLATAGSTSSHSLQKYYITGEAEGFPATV
Sequence of Thyrotropin receptor (Homo sapiens) (P16473 whole entry, looked up): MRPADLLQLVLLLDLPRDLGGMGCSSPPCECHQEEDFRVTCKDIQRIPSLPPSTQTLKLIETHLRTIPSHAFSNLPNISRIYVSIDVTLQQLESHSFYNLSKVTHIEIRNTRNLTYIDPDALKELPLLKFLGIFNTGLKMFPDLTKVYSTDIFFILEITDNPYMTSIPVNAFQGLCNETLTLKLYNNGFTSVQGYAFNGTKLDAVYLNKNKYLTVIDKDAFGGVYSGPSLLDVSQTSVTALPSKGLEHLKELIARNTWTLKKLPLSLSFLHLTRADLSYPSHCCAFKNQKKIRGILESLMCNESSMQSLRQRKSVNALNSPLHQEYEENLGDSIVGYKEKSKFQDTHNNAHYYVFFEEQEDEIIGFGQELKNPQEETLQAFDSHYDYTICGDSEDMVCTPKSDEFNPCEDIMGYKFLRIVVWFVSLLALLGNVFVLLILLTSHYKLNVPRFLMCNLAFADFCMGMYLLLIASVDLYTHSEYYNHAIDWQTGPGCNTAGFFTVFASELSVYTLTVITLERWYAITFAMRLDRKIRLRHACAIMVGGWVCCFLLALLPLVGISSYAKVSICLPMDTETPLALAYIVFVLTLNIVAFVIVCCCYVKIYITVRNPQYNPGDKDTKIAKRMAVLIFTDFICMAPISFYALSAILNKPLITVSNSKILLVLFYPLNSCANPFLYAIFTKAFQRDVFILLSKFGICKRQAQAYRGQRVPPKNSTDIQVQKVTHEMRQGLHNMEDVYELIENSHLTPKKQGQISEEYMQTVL

Regarding `CC1=C(C(=O)Nc2ccccc2)SCCO1`, the Potency entry in experiment [1], in [2], in experiment [3], in experiment [4], in [6] and in experiment [7] was “inactive” each time. Besides, the Potency entry in experiment [8] and in experiment [9] was “inactive” throughout. The outcome in experiment [5] was inactive.
`CCOS(=O)(=O)OCC`: the Potency entry in [1], in experiment [10], in [2], in experiment [3], in experiment [4] and in experiment [6] was “inactive” throughout. The Potency entry in experiment [7], in [8] and in experiment [9] was “inactive” each time.
As to `Clc1cccc(C(Cl)(Cl)Cl)n1`, the Potency entry in experiment [1], in [10], in experiment [2], in [3], in experiment [4] and in experiment [6] was “inactive” each time. The Potency result in experiment [7], in experiment [8] and in [9] was “inactive” each time. The outcome in experiment [5] was inactive.
For `CCNc1nc(Cl)nc(NC(C)(C)C#N)n1`, the Potency in experiment [1] is 685 nM (active). Besides, the Potency result in experiment [10], in experiment [2], in [3], in experiment [4], in experiment [6] and in [8] was “inactive” throughout. In addition, the Potency result in [9] is “inactive”.
Take `COC(=O)Nc1nc2ccccc2[nH]1`: in experiment [1], the Potency was 24.3 µM (active) and inactive. The Potency entry in experiment [10], in experiment [2], in experiment [3], in experiment [4], in [6] and in [8] was “inactive” each time. Also, the Potency entry in experiment [9] was “inactive”. Further, the outcome in experiment [5] was inactive.
On to `CCCCCCCCCc1ccc(O)cc1`, for which the Potency is 30.9 µM (active) and 43.3 µM (active) in [1]; 19.5 µM (active) in experiment [2]; 13.8 µM (active) and 43.3 µM (active) in [4]. The Potency entry in experiment [10], in experiment [3], in experiment [7], in [8] and in experiment [9] was “inactive” in each case.
On to `CCOP(=S)(OCC)OP(=S)(OCC)OCC`, for which the Potency result in experiment [1], in [10], in experiment [2], in experiment [3], in experiment [4] and in experiment [6] was “inactive” throughout. Moreover, the Potency result in experiment [8] and in [9] was “inactive” in each case. The result in [5] was inactive.
Take `Brc1ccc(Br)cc1`: the Potency entry in experiment [1] is “inactive and 54.5 µM (active)”. Also, the Potency result in experiment [10], in [2], in experiment [3], in [4], in experiment [6] and in [8] was “inactive” each time. In addition, the Potency result in experiment [9] is “inactive”.
Turning to `N#Cc1nn(-c2c(Cl)cc(C(F)(F)F)cc2Cl)c(N)c1S(=O)C(F)(F)F` (centres undefined), the Potency entry in [1] is “inactive and 29.8 µM (active)”; in experiment [2], 23.7 µM (active); in [3] it was 61.5 µM (active) and inactive. In addition, the Potency result in experiment [10], in experiment [4], in experiment [6], in experiment [7], in experiment [8] and in [9] was “inactive” in each case. Besides, the result in experiment [5] was inactive.
For the compound `CC(C)Nc1ccc(Nc2ccccc2)cc1`, the Potency was 5430 nM (active) in [1]; 60.9 µM (active) and 68.6 µM (active) in experiment [3]; 19.3 µM (active) and 27.3 µM (active) in experiment [4]; 15.3 µM (active) and 27.3 µM (active) in experiment [6]. Besides, the Potency result in experiment [10] and in experiment [7] was “inactive” each time.
Consider `C=CC(Cl)CCl` (centres undefined), for which the Potency result in experiment [1], in experiment [10], in experiment [2], in [3], in experiment [4] and in experiment [6] was “inactive” each time. In addition, the Potency result in experiment [8] and in [9] was “inactive” throughout. The result in [5] was inactive.
As to `NC(=O)CN1CCCC1=O`, the Potency entry in [1], in [2], in experiment [3], in experiment [4] and in experiment [6] was “inactive” each time.
As for `Clc1cccc(Cl)c1`, the Potency result in [1], in [10], in experiment [2], in experiment [3], in [6] and in experiment [8] was “inactive” each time. In addition, in [9], the Potency result is “inactive”.
On to `[CH3][Sn]([Cl])([Cl])[Cl]`, for which the Potency entry in experiment [1], in experiment [10], in experiment [2], in experiment [3], in experiment [4] and in experiment [6] was “inactive” in each case. Besides, the Potency result in experiment [8] and in experiment [9] was “inactive” in each case.
With `CN(C)c1nc(=O)n(C2CCCCC2)c(=O)n1C`, the Potency entry in [1], in experiment [10], in experiment [2], in [3], in experiment [4] and in experiment [6] was “inactive” each time. The Potency entry in [7], in experiment [8] and in [9] was “inactive” in each case.
Consider `Nc1ncn[nH]1`, for which the Potency result in experiment [1], in experiment [10], in experiment [2], in experiment [3], in experiment [4] and in experiment [6] was “inactive” in each case. Moreover, the Potency result in [8] and in experiment [9] was “inactive” in each case.
For `OCCOCCO`, in experiment [1], the Potency was 4.46 µM (active) and inactive. The Potency result in [10], in experiment [2], in experiment [3], in experiment [4], in experiment [6] and in experiment [7] was “inactive” each time.
Turning to `CNC(=O)Oc1cccc2c1OC(C)(C)C2`, the Potency entry in [1], in experiment [2], in experiment [3], in [4], in [6] and in [7] was “inactive” each time. The Potency entry in experiment [8] and in [9] was “inactive” throughout. Further, the outcome in experiment [5] was inactive.
On to `O=C1CCCO1`, for which the Potency result in [1], in experiment [10], in experiment [2], in experiment [3], in experiment [4] and in [6] was “inactive” throughout. Besides, the Potency entry in experiment [8] and in [9] was “inactive” in each case. Moreover, the outcome in [5] was inactive.
For the compound `N#CC(c1ccccc1)c1ccccc1`, the Potency result in [1], in experiment [10], in experiment [2], in [3], in experiment [4] and in experiment [6] was “inactive” each time. The Potency entry in [8] and in [9] was “inactive” in each case.
Take `CCC[CH2][Sn]([Cl])([Cl])[CH2]CCC`: the Potency was 196 nM (active) and 243 nM (active) in experiment [1]; 552 nM (active) and 1.09 µM (active) in experiment [3]; 981 nM (active) and 1.54 µM (active) in experiment [4]; 1.39 µM (active) and 1.54 µM (active) in experiment [6]. In addition, the Potency result in experiment [10] and in experiment [7] was “inactive” throughout.
In the case of `CC(C)(O)C(=O)Nc1ccc([N+](=O)[O-])c(C(F)(F)F)c1`, the Potency in experiment [1] was 24.8 µM (active) and 22.4 µM (active). The Potency entry in [10], in experiment [2], in experiment [4], in [6], in experiment [7] and in experiment [8] was “inactive” each time. For the same compound, the Potency entry in experiment [9] was “inactive”.

For the origin of these results see PubChem BioAssay (Tox21).
